# TDP1 inh: qHTS Assay for Inhibitors of Tyrosyl-DNA Phosphodiesterase (TDP1); Tyrosyl-DNA phosphodiesterase 1 (Homo sapiens), Q9NUW8; recombinant TDP1, AlphaScreen DNA substrate cleavage; Potency, µM (highest dose often 130 µM), usual class: inhibitors; hit rate 0.28% among 350,000; also: nearly all actives have a fitted effect of over 40% in size
# Target sequence (Q9NUW8 whole entry, looked up): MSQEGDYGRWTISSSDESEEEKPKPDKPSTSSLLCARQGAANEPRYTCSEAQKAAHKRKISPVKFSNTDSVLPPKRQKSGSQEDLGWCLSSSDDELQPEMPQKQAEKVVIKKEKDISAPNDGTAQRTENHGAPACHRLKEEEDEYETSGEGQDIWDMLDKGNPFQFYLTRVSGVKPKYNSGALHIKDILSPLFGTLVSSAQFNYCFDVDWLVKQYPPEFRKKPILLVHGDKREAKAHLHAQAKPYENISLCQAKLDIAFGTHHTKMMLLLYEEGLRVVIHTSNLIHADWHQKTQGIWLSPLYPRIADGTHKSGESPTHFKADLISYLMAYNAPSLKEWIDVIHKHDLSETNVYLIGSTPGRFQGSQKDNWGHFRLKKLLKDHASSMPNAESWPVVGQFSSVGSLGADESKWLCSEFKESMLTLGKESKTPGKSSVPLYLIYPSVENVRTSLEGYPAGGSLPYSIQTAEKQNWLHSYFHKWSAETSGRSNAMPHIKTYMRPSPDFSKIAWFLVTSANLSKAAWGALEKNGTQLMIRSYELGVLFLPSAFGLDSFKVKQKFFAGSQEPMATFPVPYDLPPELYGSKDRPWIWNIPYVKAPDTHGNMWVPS
#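 AlphaScreen read-out: signal falls as enzyme removes the 3' tyrosine-FITC from a 5'-biotinylated DNA oligo (15 nM, 5 min, RT). Enzyme was E. coli-made recombinant Tdp1 at 1 nM, exposed to compound for 15 min beforehand; beads 10 ug/ml, 10 min.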
# miR-21 reporter: qHTS Assay for Modulators of miRNAs and/orActivators of miR-21; HeLa miR-21 FLuc reporter, luciferase, 48 h; Potency, µM (series often up to 38.3 µM), hits mostly activators; 340,000 tested, under 10 active;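 also: miR-21 action dims this reporter so a rising signal means less miR-21 action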
#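 HeLa miR-21-FLuc reporter line, endogenous miR-21; 2000 cells/well in DMEM/10% FBS; compound titration up to ~40uM final, 48 h, 37 degree Celsius; luciferase detection reagent, 15 min lysis, CCD luminescence.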
# DT40 TDP1 CPT: qHTS for Inhibitors of human tyrosyl-DNA phosphodiesterase 1 (TDP1): qHTS in cells in presence of CPT | Potency, µM (doses to about 46.2 µM), usual class: inhibitors | hit rate 12% among 420,000 | chicken DT40 Tdp1-/-;hTDP1 cells + 20 nM CPT, ATP luminescence, 48 h; also: nearly all actives have a fitted effect of over 55% in size
#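 Cell growth measured by CellTiter-Glo luminescence after a minimum 48 h, 37 C compound exposure with 20 nM CPT in Tdp1-knockout DT40 cells stably expressing hTDP1, seeded 400/well; qHTS titration format.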
# uPA surface inh: qHTS for Inhibitors of Cell Surface uPA Generation; Potency, µM (top dose mostly 38.3 µM), usual class: inhibitors; cell surface uPA generation assay, qHTS; hit rate 0.31% among 330,000; AID 540303, 2011; active = well fitted inhibition curve with a large enough effect; inconclusive = small, poorly fitted or top-dose-only effect; inactive = no such curve, though single readings can be large or run the other way; tested in mouse RAW 264.7 cells; also: nearly all actives have a fitted effect of over 55% in size
# TDP1 cell noCPT: qHTS for Inhibitors of human tyrosyl-DNA phosphodiesterase 1 (TDP1): qHTS in cells in absence of CPT; DT40 Tdp1-/- hTDP1 cells, no CPT, ATP luminescence, 48 h; Potency, µM (highest dose often 46.2 µM), usual class: inhibitors; hit rate 15% among 420,000; also: nearly all actives have a fitted effect of over 55% in size
#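 Growth kinetics read by CellTiter-Glo luminescence after ≥48 hr at 37 °C. Cells: DT40 Tdp1-/- stably carrying human TDP1, 400 per well, compound exposure in the absence of CPT (DMSO vehicle).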
# Numbers stand for hits; n = inactive; u = inconclusive; x = no result shown; [ ] = remark or other dose. Sampled rows, rich in hits. Any-hit rate of the full collection: about 16%. Unless noted, calls follow the shape of the dose curve; as a rule, active = well fitted curve in the direction sought with a large enough effect; inconclusive = small, poorly fitted or top-dose-only effect, or another doubt; inactive = no such curve, though single readings can be large; an effect the other way counts as inactive or inconclusive.
SMILES,TDP1 inh,miR-21 reporter,DT40 TDP1 CPT,uPA surface inh,TDP1 cell noCPT
O=C(NC1CCS(=O)(=O)C1)/C(=C\c1ccccc1)NC(=O)c1ccccc1 (stereo not drawn),n,n,n,n,n
COc1cc(NC(=O)COc2cc3oc(=O)cc(C)c3cc2Cl)cc(OC)c1OC,n,n,8.2µM,n,5.8µM
COc1ccc2ccc(OCC(=O)NCC3CCCO3)cc2c1 (stereo not drawn),n,x,u,n,n
COc1ccc(C[C@H]2CN3C(=NC[C@@H]3C(C)C)N2C[C@H](C)NC(=O)c2ccc(C)c(Br)c2)cc1,n,n,29µM,n,18µM
N#C/C(=N\Nc1cccc(C(F)(F)F)c1)C(=O)c1csc(-c2cccnc2)n1,x,n,16µM,n,26µM
CCCCCCN1CCN(C2CN(Cc3cn(Cc4ccc(Cl)cc4)nn3)S(=O)(=O)C2)CC1 (stereo not drawn),x,x,23µM,x,16µM
COc1ccc(C(=O)NCCSc2c[nH]c3ccccc23)cc1OC,n,n,u,x,21µM
COC(=O)C1=C(COc2ccc(F)cc2)NC(=O)NC1c1ccc(C)cc1C (stereo not drawn),n,n,u,n,u
COc1ccc(OCC(=O)OCC(=O)NC2CCCCC2C)cc1 (stereo not drawn),n,x,n,n,n
CCCC(=O)N1CCCC(c2cc(C(=O)Nc3ccc4c(c3)OCO4)no2)C1 (stereo not drawn),x,x,n,x,n
CCCOC1CCCN(C(=O)c2cc(Cl)c(Cl)cc2C(=O)O)C1 (stereo not drawn),n,n,u,n,u
C/C(=C\c1ccco1)C1C(C#N)=C(N)Oc2n[nH]c(-c3ccccc3)c21 (stereo not drawn),n,n,n,n,n
COCCN(C/C=C/c1ccccc1)C/C=C/c1ccccc1,x,n,u,n,u
CN1CCN(c2ccc(Nc3ccnc4cc(Cl)ccc34)cc2)CC1,n,n,4.6µM,n,5.8µM
CCN(CC)c1ccc(S(=O)(=O)N2CCOCC2)cc1NC(=O)CSc1nncn1C,n,x,n,n,n
Cc1ccc(S(=O)(=O)NCCC(=O)NCC(c2cccs2)N(C)C)cc1C (stereo not drawn),n,x,n,n,n
CC(=O)Nc1ccc(NC(=S)NC(=O)c2cc3ccccc3o2)cc1,n,n,n,n,n
O=C(NCc1cc(Cl)cc(Cl)c1)c1ccc2sc([C@H]3C[C@H](O)[C@@H](CO)O3)nc2c1,x,x,21µM,x,u
Cc1cc(C(=O)CN2C(=O)c3cccc(N)c3C2=O)c(C)n1Cc1cccs1,n,n,u,n,21µM
CCCN(C(=O)Cc1c(C(=O)O)n(C)c2ccccc12)c1cccc(C)c1,x,n,n,n,n
COc1ccc2cc(C(=O)/C=C/c3cc(OC)c(O)c(OC)c3)ccc2c1,x,n,10.3µM,n,9.2µM
O=C(NC12CC3CC(CC(C3)C1)C2)N1CCN(S(=O)(=O)c2ccc(Cl)cc2)CC1,n,n,18.4µM,x,23.1µM
O=C(N/N=C/c1ccc([N+](=O)[O-])cc1)c1ccc2nc[nH]c2c1,n,n,n,n,u
Cc1sc2nc(CN3CCCC3)nc(N3CCN(C(=O)c4ccco4)CC3)c2c1C,n,n,n,n,n
CCC1Oc2ccc(C)cc2N(CC(=O)N(Cc2cccnc2)Cc2cccc(F)c2)C1=O (stereo not drawn),n,n,18.4µM,n,u
SMILES,TDP1 inh,miR-21 reporter,DT40 TDP1 CPT,uPA surface inh,TDP1 cell noCPT
COc1ccc(/C(C)=N/Nc2ncc(Cl)cc2Cl)c(O)c1,n,n,u,n,0.0082µM
Cc1ccc(CNC(=O)C(C)n2ccc3cc(S(=O)(=O)N4CCCC4)ccc32)cc1 (stereo not drawn),n,n,u,x,0.46µM
Cn1c(N)c(C(=O)c2ccc(Cl)c(S(=O)(=O)N3CCCCCC3)c2)c(=O)n(C)c1=O,n,x,u,n,n
CC(=O)c1ccc(S(=O)(=O)Nc2cccc(-c3ccc(N4CCOCC4)nn3)c2)cc1,n,x,u,n,u
Cc1ccc(C(=O)NC(=S)Nc2ccc(-c3cc4ccccc4oc3=O)cc2)c(C)c1,n,n,u,n,23µM
COc1ccc2cc(C(=O)O)ccc2c1,n,n,n,n,n
O=C(CN1C(=O)NC(c2ccccc2)(c2ccccc2)C1=O)NCc1ccccc1,n,x,n,n,n
Cc1ccc(-n2c(=O)c3oc4ccccc4c3n(Cc3ccccc3)c2=O)cc1C,n,n,21µM,x,13µM
COc1ccc(Cn2c(SCc3ccc(C(=O)NCc4cccs4)cc3)nc3ccncc32)cc1,n,n,18.4µM,x,u
COc1ccc(Cl)c(NC(=O)Cn2nnc(-c3ccccc3N)n2)c1,n,n,n,n,n
COc1ccc(Cl)cc1S(=O)(=O)NCc1ccc2c(c1)CCN2C(=O)c1cccc(C)c1,n,u,3.26µM,x,4.61µM
O=C(/C=C/c1cccnc1)c1ccc(O)cc1,x,u,u,n,14.6µM
COc1ccc(Cc2c(C3CCCCC3)nc3cc(C)c(Br)c(C)n23)c(C)c1,x,x,n,x,u
O=C(N[C@@H](c1ccccc1)[C@H](O)c1ccccc1)[C@@H]1CCCN1C(=O)OCc1ccccc1,n,x,n,n,n
O=C1Nc2ccc(S(=O)(=O)N3CCCC3)c3ccc(S(=O)(=O)N4CCCC4)c1c23,n,n,8.2µM,n,u
CCN(CC)c1ccc(S(=O)(=O)N2CCOCC2)cc1NC(=O)c1cc(=O)c2ccccc2o1,n,n,8.2µM,n,7.3µM
Cc1ccc(C2CC(c3cccs3)=NN2S(=O)(=O)c2ccc(C)cc2)cc1 (stereo not drawn),n,n,21µM,n,23µM
C[C@@H]1CC2(OC(O)[C@]3(C)O[C@H]23)O[C@H]2C[C@@]3(C)[C@@H]4CC[C@H]5C(C)(C)C(O[C@@H]6OC[C@@H](O)[C@H](O)[C@H]6O)CC[C@@]56C[C@@]46CC[C@]3(C)[C@@H]12 (stereo partly drawn),n,x,x,x,x
N#Cc1ccc(S(=O)(=O)N2CCN(c3nc(-c4ccccc4)nc4ccccc34)CC2)cc1,n,x,n,x,u
C(=C\c1ccccc1)/CN1CCN(C(c2ccccc2)c2nnnn2Cc2ccccc2)CC1 (stereo not drawn),x,x,29.1µM,x,u
COc1ccc(Cc2noc(CN(C)Cc3cccc(-n4cccn4)c3)n2)cc1OC,n,n,u,n,u
COc1ccc(/C=C/CN2CCN(CCc3ccccc3)C(CCO)C2)cc1 (stereo not drawn),n,n,u,n,u
COCC(=O)OC1CCn2c1nc1c2C(=O)C(C)=C(NC(C)=O)C1=O (stereo not drawn),x,x,2.6µM,n,2.3µM
CC(C)C[C@H](NC(=O)c1[nH]cnc1C(=O)N[C@H](C)c1ccccc1)C(=O)OC(C)(C)C,n,n,u,u,18.4µM
COc1ccc(-c2cc3ccccc3n2CC(O)CN2CCC(C)CC2)cc1 (stereo not drawn),n,n,u,n,23µM

# Screening data as filed in PubChem.
